The structures appear in SMILES notation. Several values for one entry are separate records, joined by “and”; a condition that tells them apart may be missing. Identical values can stand only once. Inconclusive results are not listed. Values without a mark were called inactive. Activity calls are given as the source filed them. Calls follow the shape of the full dose curve.

Potency and activity change, negative = cytotoxicity data for 17 compounds are collected here from PubChem BioAssay (Tox21).
% is scaled to controls: 0 for no effect and ±100 for the full control effect; potency is read from the fitted curve at half-maximal effect.

A short description of the test: qHTS assay to identify small molecule agonists of H2AX - cell viability counter screen (AID 1224847). Also: nearly all actives have a fitted effect of over 30% in size. As to activity change, negative = cytotoxicity: top concentration of the series differs between compounds. The note with it: CHO-K1 viability, CellTiter-Glo luminescence, 3 h; series mostly up to 154 µM. From the text: National Center for Advancing Translational Sciences [NCATS]
NIH Chemical Genomics Center [NCGC]
U.S. Environmental Protection Agency [EPA]
National Institutes of Environmental Health Sciences [NIEHS]
National Toxicology Program [NTP]
U.S. Food and Drug Administration [FDA]
HTRF phospho-H2AX (Ser139) assay (Cisbio Bioassays, US) enables the quantitative detection of the histone variant H2AX when phosphorylated on serine 139. When double-stranded DNA breaks, either by ionizing radiation or endogenous physiological processes, H2AX becomes phosphorylated at Ser139. This phospho-Ser139 serves as a sensitive biomarker for the detection of such breaks, localizing the site of DNA repair. So, HTRF phospho-H2AX Ser139 is a pertinent assay to study genome stability, the cell cycle, DNA repair, and it serves as a biomarker for cancer, and to understand aging. Wild type CHO-K1 cells were used to identify the inducers of Phospho-H2AX Ser 139 from the Tox21 compound collections. Also cytotoxicity of the Tox21 10K compound library against the CHO-K1 cell line was tested by measuring the cell viability using CellTiter-Glo assay (Promega, Madison, WI).
Tox21 Assay Protocol Summary:
The CHO-K1 cells suspended in culture medium containing 10% FBS were dispensed at 1000 cells/ 3 ul/well in 1536-well white wall/solid bottom plates (Greiner Bio-One North America, NC) using a Multidrop Combi (Thermo Fisher Scientific Inc., Waltham, MA). After the assay plates were incubated at 37C overnight, 23 nl of compounds at 15 concentrations (from 5-48 columns) or positive control (from 1 to 4 columns) were transferred to the assay plates using a Pintool station (Wako, San Diego, CA) into each well resulting in a final DMSO concentration of 0.76%. After 3hr incubation at 37C, 3 uL/well CellTiter-Glo luminescent cell viability reagent (Promega Corporation, Madison, WI) was added using a Flying Reagent Dispenser (FRD) (Aurora Discovery, CA). After incubation at room temperature for 30 min, the luminescence intensity was read using a ViewLux plate reader (PerkinElmer, Waltham, MA).
On the technique in general: In qHTS, concentration-response curves come from the screen itself.
For `CO/C=C(/C(=O)OC)c1ccccc1Oc1cc(Oc2ccccc2C#N)ncn1`, the Potency is 0.678 µM (active).
Take `COc1ccc(C(c2ccc(OC)cc2)C(Cl)(Cl)Cl)cc1`: the Potency is 50.2 µM (active).
Regarding `OCC(c1ccc(Cl)cc1)c1ccc(Cl)cc1`, the Potency is 89.8 µM (active).
For `CC1COC(Cn2cncn2)(c2ccc(Oc3ccc(Cl)cc3)cc2Cl)O1` (configuration not stated), the Potency is 101 µM (active).
Consider `ClC1=C(Cl)[C@]2(Cl)[C@@H]3[C@@H](Cl)[C@H]4O[C@H]4[C@@H]3C1(Cl)C2(Cl)Cl`, for which the Potency was 113 µM (active).
The same measure, in the same setting: in the case of `CN1CSC(=S)N(C)C1` it was 56.4 µM (active).
The same measure, in the same setting: in the case of `C[C@]12CC[C@@H](O)C[C@@H]1CC[C@@H]1[C@@H]2CC[C@]2(C)C(=O)CC[C@@H]12` it was 101 µM (active); in that of `Nc1ccc([N+](=O)[O-])cc1`, 101 µM (active).
For the compound `Clc1ccccc1-c1ccccc1Cl`, the Potency is 64.5 µM (active).
The same measure, in the same setting: the figure for `Cc1ccc(N(SC(F)(Cl)Cl)S(=O)(=O)N(C)C)cc1` is 89.8 µM (active); for `O=S(=O)(C(Cl)(Cl)Cl)C(Cl)(Cl)Cl` it is 89.8 µM (active).
As for `COc1cc(OC)c(OC)cc1C=O`, the Potency result is “inactive”.
`CNC(=O)Oc1cc(C)c(SC)c(C)c1`: the Potency entry is “inactive”.
`CCOC(=O)C(O)(c1ccc(Cl)cc1)c1ccc(Cl)cc1`: the Potency is 90.7 µM (active) and 56.6 µM (active).
Still for that read-out and setting: in the case of `CCN(CC)C(=O)Cl` it was “inactive”.
For the compound `Cc1ccc2nc3sc(=O)sc3nc2c1`, the activity change, negative = cytotoxicity was 0.633% [at 31.6 µM].
In the case of `Cc1cc(C(C)(C)c2ccc(O)c(C)c2)ccc1O`, the Potency was 108 µM (active).
